Experimental data taken from PubChem BioAssay (NCATS).
Records with an inconclusive call do not appear. The source made the active and inactive calls. Calls come from the whole dose curve; as a rule, active = well fitted cell-killing curve with a large enough effect; inconclusive = small, poorly fitted or top-dose-only effect; inactive = flat fitted curve, though single readings scatter.

assay: qHTS of pediatric cancer cell lines to identify multiple opportunities for drug repurposing: Primary screen for RD cells (AID 1347104); settings: RD rhabdomyosarcoma viability, CellTiter-Glo luminescence, 48 h; series mostly up to 46 µM; activity change, negative = cytotoxic: at the top concentration; note: nearly all actives have a fitted effect of over 55% in size
Description: Drug repurposing or repositioning has been offered as a strategy for drug development in oncology programs. This approach has special potential for childhood cancers and other rare or orphan diseases, where the expected return on new drug development has been a disincentive to pharmaceuticals. […] In this project we exploit the poly-pharmacology of drugs to discover new indications via phenotypic screening of a panel of 19 well-characterized cell lines derived from solid tumors seen in children and adolescents. The goal is to identify approved drugs with previously unrecognized anticancer properties that has the potential to reveal new mechanisms and biological processes involved in carcinogenesis or drug resistance. We employed a titration-based paradigm (quantitative high-throughput screening or qHTS), where all compounds were tested at multiple concentrations for their effect on cell viability. Concentration-response curves (CRCs) were derived directly from the primary screen, and both potency and efficacy values were used to identify compounds with robust bioactivity profiles. We screened the NIH Chemical Genomics Center (NCGC) Pharmaceutical Collection (NPC) and Mechanism Interrogation Plate (MIPE) small molecule collections of approved and investigational compounds against these cell lines; and measured metabolically active cells after 48 hours of compound treatment as a proxy for cell viability. […] Assay Submitter: Nathalia J. Martinez, National Center for Advancing Translational Sciences, National Institutes of Health, Rockville, MD, USA; email: natalia.martinez@nih.gov Shen, M et al. Quantitative high-throughput phenotypic screening of pediatric cancer cell lines identifies multiple opportunities for drug repurposing. Oncotarget 2017 Dec 19;9(4):4758-4772. PMID 29435139.
The cells were obtained from University of North Carolina (UNC), Pediatric Preclinical Testing Program (PPT), and Coriell Institute (CI). qHTS cell viability assay: Cells were assayed in growth media at a density of 500-1,000 cells/well. Five microliters of cells were dispensed into 1,536-well, white, solid-bottom, TC-treated plates (Greiner Bio One) using a multidrop dispenser and incubated at 37 degrees C, 5% CO2, under a humidified atmosphere for 5 hours. Twenty-three nanoliters of compounds and controls (neutral control DMSO or positive control bortezomib at final concentration of 2.3 µM) were subsequently transferred by Kalypsys pintool. For primary screens, the MIPE collection was tested at 11-point dilutions (final concentrations range from 0.78 nM to 46 µM) and the NPC collection at 8-point dilutions (final concentrations range from 0.59 nM to 46 µM). Compounds tested in follow-up screens were assayed at 11-point dilutions. Cells were incubated for 48 hours, followed by addition of 3 µL of CellTiter-Glo (Promega). After a 15 min incubation at room temperature, samples were analyzed for luminescence intensity using a ViewLux High-throughput CCD imager equipped with clear filters.
Potency is the fitted concentration of half-maximal effect.

SMILES	activity change, negative = cytotoxic	Potency
CCCC[N+]1(C)[C@@H]2CC(OC(=O)[C@H](CO)c3ccccc3)C[C@H]1[C@@H]1O[C@@H]12 (stereo not given in full)	10.7% (inactive)	–
C[C@H](N)[C@H](O)c1ccc(O)c(O)c1	-11.8% (inactive)	–
COP(=S)(OC)Oc1ccc(Sc2ccc(OP(=S)(OC)OC)cc2)cc1	7.69% (inactive)	–
COc1ccc2c3c1O[C@H]1[C@@H](O)C=C[C@H]4[C@@H](C2)N(C)CC[C@@]341	–	47.6 µM (active)
CC[C@]1(O)CC[C@H]2[C@@H]3CCC4=CCCC[C@@H]4[C@H]3CC[C@@]21C	-33.9% (inactive)	–
CCCCC1C(=O)NC(=O)N(C2CCCCC2)C1=O (stereo not given)	16.8% (inactive)	–
CC(C)C(Br)C(=O)NC(N)=O (stereo not given)	-2.31% (inactive)	–
CCOC(=O)C1(c2ccccc2)CCN(CCc2ccc(N)cc2)CC1	-10.4% (inactive)	–
CNC(C)Cc1ccccc1OC (stereo not given)	-7.84% (inactive)	–
C[C@]12CC[C@H]3[C@@H](CCC4=CC(=O)CC[C@@]43C)[C@@H]1CC[C@@H]2C(=O)O	12.8% (inactive)	–
Cc1nc2ccccc2c(=O)n1-c1ccccc1Cl	-1.4% [at 92.7 µM] (inactive)	–
COc1ccc(CN2CCNCC2)c(OC)c1OC	10.2% (inactive)	–
C#C[C@]1(O)C=C[C@H]2[C@@H]3CCC4=CC(=O)CC[C@@H]4[C@H]3CC[C@@]21CC	-1.35% (inactive)	–
CCC1(CC)C(=O)NC(=O)NC1=O	-8.9% (inactive)	–
CCC(=O)C(CCN(C)C)(c1ccccc1)c1ccccc1	0.149% (inactive)	–
CC(C)=C[C@@H]1[C@@H](C(=O)OCc2coc(Cc3ccccc3)c2)C1(C)C	-2.21% (inactive)	–
CCOC(=O)NC(C)(C)Cc1ccc(Cl)cc1	9.43% (inactive)	–
O=C(O)CCCCCCNC1c2ccccc2CCc2ccccc21	10.7% (inactive)	–
CC(Cc1ccccc1)NCCCCl (stereo not given)	1.96% (inactive)	–
c1ccc2c(c1)Sc1ccccc1N2CC1CN2CCC1CC2 (stereo not given)	–	15 µM (active)

SMILES	activity change, negative = cytotoxic	Potency
COc1cc(N)c(Cl)cc1C(=O)NC1CN2CCC1CC2 (stereo not given)	0.586% (inactive)	–
O=C(CCCCl)c1ccc(F)cc1	11.5% (inactive)	–
COc1ccc(OC)c(CC(C)N)c1 (stereo not given)	-6.72% [at 92.7 µM] (inactive)	–
CCN(CC)C(C)C(=O)c1ccccc1 (stereo not given)	8.58% (inactive)	–
Sc1ccccc1Cl	0.844% (inactive)	–
NC(=O)CN1CCCC1=O	8% (inactive)	–
CCN(CC)CCOC(=O)C(C)(c1ccccc1)c1ccccc1	-7.49% (inactive)	–
C[C@@H]1CN(C2CCC(C#N)(c3ccc(F)cc3)CC2)CC[C@]1(C(=O)O)c1ccccc1 (stereo not given in full)	1.86% (inactive)	–
O=C(N[C@@H]1N=C(c2ccccc2F)c2cccc3c2N(CC3)C1=O)c1cc2ccccc2[nH]1	-9.4% (inactive)	–
CCc1ccc(C2CCNCC2)cc1	-13.8% (inactive)	–
ClC1=C(Cl)C2(Cl)C(CBr)CC1(Cl)C2(Cl)Cl (stereo not given)	2.18% (inactive)	–
CCN1CCCC1CNC(=O)C(O)(c1ccccc1)c1ccccc1 (stereo not given)	8.22% (inactive)	–
ClCCCN1CCN(c2cccc(Cl)c2)CC1	-0.426% (inactive)	–
O=c1n(Cl)c(=O)n(Cl)c(=O)n1Cl	11% (inactive)	–
NCc1cccnc1	13.5% (inactive)	–
O=C1CN2CCOC2(c2ccccc2Cl)c2cc(Cl)ccc2N1 (stereo not given)	0.647% (inactive)	–
C=CCOC(Cn1ccnc1)c1ccc(Cl)cc1Cl (stereo not given)	-9.86% (inactive)	–
CC(C)(O)C(Cl)(Cl)Cl	19.9% (inactive)	–
Cc1ncc2n1-c1ccc(Cl)cc1C(c1ccccc1F)=NC2	-18.2% (inactive)	–
CCCCCCCCC(=O)NCc1ccc(O)c(OC)c1	-13.9% (inactive)	–
